Where “and” joins values, the source holds several entries; their conditions need not be identical. Equal values may be shown once. Hit rate of the full screen: of about 310,000 compounds, about 11,000 (3.5%) were called active. Another 4% or so got no clear call; they are omitted. Many of the other results were omitted from the sample, so actives are more common in it than they were. A number with no mark means an inactive call. Calls follow the shape of the dose curve; as a rule, active = well fitted inhibition curve with a large enough effect; inconclusive = small, poorly fitted or top-dose-only effect, or another doubt; inactive = no such curve, though single readings can be large or run the other way.
Potency is read from the fitted curve at half-maximal effect.

The experiment addresses 4'-phosphopantetheinyl transferase ffp (Bacillus subtilis) (UniProt Q9F4F7). In words: qHTS Assay for Inhibitors of Bacillus subtilis Sfp phosphopantetheinyl transferase (PPTase).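 Also: the enzyme is Sfp with the accession as filed and its product quenches rhodamine fluorescence.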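 As to largest response in the series, negative = inhibition: 0% = enzyme reaction without inhibitor and -100% = no enzyme wells.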 To be noted: Biochemical Sfp PPTase activity. In outline:
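Step 1, compound plus 15 nM Sfp-PPTase, 15 min, room temperature. Step 2, add rhodamine-CoA (5 uM) and BHQ-2-YbbR (12.5 uM). Step 3, read 525/598 nm fluorescence at 0 and 30 min.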
`CC(C(=O)NC1CCCCC1)N1C(=O)c2cccc3cccc1c23` (stereo not given): the largest response in the series, negative = inhibition was 4.03%.

As to `Oc1ccc(-c2[nH]ncc2-c2nc3ccccc3s2)c(O)c1`, the largest response in the series, negative = inhibition is 2.93%.

Take `O=C(NNC(=S)Nc1ccc(Br)cc1Cl)c1ccco1`: the largest response in the series, negative = inhibition is 12.1%.

Turning to `O=C(CN1CCOCC1)N/N=C/c1ccc(-c2ccc(Br)cc2)o1`, the largest response in the series, negative = inhibition was -29.3%.

With `O=C(Nc1nc2ccccc2s1)c1ccc2c(c1)OCO2`, the largest response in the series, negative = inhibition is 16.2%.

For the compound `O=C(Cn1c[n+](CC(=O)c2ccc([N+](=O)[O-])cc2)cn1)c1ccc([N+](=O)[O-])cc1`, the Potency is 56.2 µM (active) and 44.7 µM (active).

Regarding `COc1cc(OC)c(NS(=O)(=O)c2cn(C)cn2)cc1Cl`, the largest response in the series, negative = inhibition is 14.3%.

For the compound `COCCn1c(C)cc(C2=NNC(=Nc3ccc(F)cc3)SC2)c1C`, the Potency was 50.1 µM (active).

Take `C=CC1=C2C=C(C3CC3)N(CC(C)C)C=C2C(=O)C(C)(OC(=O)c2ccco2)C1=O` (stereo not given): the largest response in the series, negative = inhibition was 5.15%.

Turning to `O=C(Nc1cccc([N+](=O)[O-])c1)Nc1ccc(Cl)cn1`, the largest response in the series, negative = inhibition was 13.8%.

For `CCOc1ccc(C(=O)COC(=O)c2ccc(-n3cnnn3)cc2)cc1`, the largest response in the series, negative = inhibition is 8.76%.

On to `CC(C)C[C@@H](COc1ccccc1)N1CCN(CC(C)C)CCC1=O`, for which the largest response in the series, negative = inhibition was 3.76%.

As for `O=C(c1cc(COc2cccc(C(F)(F)F)c2)on1)N1CCSCC1`, the largest response in the series, negative = inhibition is -6.37%.

In the case of `O=C(Oc1ccc(C(=S)N2CCOCC2)cc1)c1ccc(F)cc1`, the Potency is 50.1 µM (active).

With `COc1ccc(C(C(=O)NCC2CCCO2)N(C(=O)Cn2nnc3ccccc32)c2ccc(NC(C)=O)cc2)cc1OC` (stereo not given), the largest response in the series, negative = inhibition is 15.5%.

As for `O=S(=O)(c1ccc(Cl)cc1)c1nc(-c2ccco2)oc1N1CCCCC1`, the largest response in the series, negative = inhibition was -3.63%.

On to `Nc1scc[n+]1Cc1cccc2cccnc12`, for which the largest response in the series, negative = inhibition was 17.3%.

On to `COc1ccccc1NC(=O)CSc1nnc(C)n1CC1CCCO1` (stereo not given), for which the largest response in the series, negative = inhibition was 14.7%.

As for `CCOc1ccc(-n2c(N)c(C(=O)NCC3CCCO3)sc2=S)cc1` (stereo not given), the Potency is 50.1 µM (active).

As for `O=Cc1c(N2CCN(c3cccc(Cl)c3)CC2)nc2ccccn2c1=O`, the largest response in the series, negative = inhibition is -4.2%.

For `COc1ccc(-c2onc3ccc(C(C)=O)cc23)cc1`, the largest response in the series, negative = inhibition is 15.7%.

In the case of `Cc1ccc(CNC(=O)Cn2cnc(S(=O)(=O)N3CCCCC3)c2)o1`, the largest response in the series, negative = inhibition is 14.3%.

Consider `CCc1n[nH]c(=S)n1/N=C/c1c[nH]c2ccc(Br)cc12`, for which the largest response in the series, negative = inhibition is 11.4%.

Take `Cc1ccc(OC(=O)c2cncc(Br)c2)c(C)c1`: the largest response in the series, negative = inhibition was -4.31%.

With `CSc1cc(C)[nH]c(=O)n1`, the largest response in the series, negative = inhibition was 7.92%.

Turning to `O=c1nc2s/c(=C\c3ccco3)c(=O)n2nc1Cc1ccccc1`, the Potency was 28.2 µM (active).

Consider `CC(C)NC(=O)COCc1cc(-c2ccc3c(c2)OCO3)on1`, for which the largest response in the series, negative = inhibition was 4.15%.

With `O=C(O)CSc1nnc(-c2ccc3c(c2)OCO3)n1-c1ccccc1`, the largest response in the series, negative = inhibition is 30.8%.

With `CCN(CC)CCN1C(=O)C(=O)/C(=C(/O)c2ccc(OC)c(OC)c2)C1c1ccccn1` (stereo not given), the Potency is 56.2 µM (active).

For the compound `COc1ccc(CCNC(=O)c2cnc(Cl)c(Cl)c2)cc1`, the largest response in the series, negative = inhibition was 9%.

Consider `CCOc1ccc(CN2CCN(CCCc3ccccc3)C(CCO)C2)cc1` (stereo not given), for which the largest response in the series, negative = inhibition was 7.43%.

Regarding `Cc1cc(=O)n2nc(N3CCCC(C(=O)NCc4cccc(Cl)c4)C3)sc2n1` (stereo not given), the largest response in the series, negative = inhibition was 8.1%.

Consider `COc1ccc2oc(=N)c(C(=O)Nc3ccc(Br)cc3)cc2c1`, for which the largest response in the series, negative = inhibition was 17.1%.

As to `Cc1ccc2c(c1)N(CC(=O)N1CCCC(C)C1)C(=O)CO2` (stereo not given), the largest response in the series, negative = inhibition is 5.13%.

`COc1cc(NC(=O)c2ccccc2)c(OC)cc1NC(=O)Cc1ccccc1`: the largest response in the series, negative = inhibition was -10.9%.

As to `CC1CN(CCCOc2ccccc2-c2ccccc2)CC(C)O1` (stereo not given), the Potency was 56.2 µM (active).

With `CC(=O)C1=C(C)NC(=O)NC1c1ccc2c(c1)OCO2` (stereo not given), the largest response in the series, negative = inhibition was 0.489%.

As for `COc1ccc(NC(=O)c2sc3nc(C)nc(N4CCN(c5ccccn5)CC4)c3c2C)c(OC)c1`, the largest response in the series, negative = inhibition is -8.26%.

As to `COC(=O)c1ccc(COC(=O)c2cnc(Cl)c(Cl)c2)cc1`, the largest response in the series, negative = inhibition is -10.6%.

Regarding `Cc1ccc(CN2CCN(Cc3cn(C)nc3-c3ccccc3)CC2CCO)o1` (stereo not given), the largest response in the series, negative = inhibition was 8.78%.

For the compound `Cc1ccc(C(=O)CSc2ccccc2C(=O)O)cc1`, the largest response in the series, negative = inhibition was 13.7%.

On to `COc1cc(/C=C2/C(=O)ON=C2C)ccc1OCc1cccc(F)c1`, for which the largest response in the series, negative = inhibition was -29.4%.

Consider `Oc1c(C=Nc2cccc3nsnc23)ccc2ccccc12`, for which the Potency was 44.7 µM (active).

For `Cc1cc(C(=O)N/N=C/c2ccc(O)c([N+](=O)[O-])c2)c(C)n1-c1ccc(F)cc1`, the largest response in the series, negative = inhibition was -9.8%.

Turning to `Cc1ccc(CNC(=O)C2(C(F)(F)F)C/C(=C\CCO)CCCO2)o1` (stereo not given), the Potency was 50.1 µM (active).

With `Cc1cc(C)c2nc(N(CCN(C)C)C(=O)/C=C/c3cccs3)sc2c1`, the Potency was 89.1 µM (active).

Consider `CCOc1cccc(NC(=O)C2CCCN(S(=O)(=O)c3ccc(OC)cc3)C2)c1` (stereo not given), for which the largest response in the series, negative = inhibition was -5.07%.

Turning to `Cc1ccc(C(=O)N/C(=C\c2ccc(F)cc2)C(=O)NCCN2CCOCC2)cc1`, the largest response in the series, negative = inhibition is 8.47%.

With `CC(C)CCn1c(=O)c2c(nc3n2CCCN3Cc2ccccc2)n(C)c1=O`, the largest response in the series, negative = inhibition is 4.31%.

For `Cc1ccc(C)c(N2CCN(C(=O)CCCn3c(=O)c4cccn4c4cccnc43)CC2)c1`, the largest response in the series, negative = inhibition is 14.7%.

Consider `Oc1ccc(C2Nc3cccc4cccc(c34)N2)cc1`, for which the Potency was 35.5 µM (active).

For the compound `O=C1OC2(CCCCC2)CC2=C1C1O[C@](c3ccsc3)(Cc3ccccc31)O2`, the largest response in the series, negative = inhibition was -2.9%.

In the case of `Cc1cc(C)c([N+](=O)[O-])cc1-c1ccc(/C=N/NC(=O)c2nonc2N)o1`, the largest response in the series, negative = inhibition is -8.88%.

For `Cc1nnc(NCCO)c2ccccc12`, the largest response in the series, negative = inhibition was 13.5%.

On to `COc1ccc(CNC(=O)CN(c2ccc(OC)c(Cl)c2)S(=O)(=O)c2ccc(C)cc2)cc1`, for which the largest response in the series, negative = inhibition was 17.9%.

On to `Cc1ccc(S(=O)(=O)NCC(=O)N2CCOCCOCCOCCOCC2)cc1`, for which the largest response in the series, negative = inhibition is 7.3%.

`COc1ccccc1C(=O)N/C(=C/c1ccco1)C(=O)Nc1ccc(C(=O)O)cc1`: the Potency was 50.1 µM (active).

In the case of `Cc1ccc(NC(=O)/C(=C\c2ccccc2)NC(=O)c2ccco2)cc1`, the largest response in the series, negative = inhibition is 12.3%.

Take `CC(=O)N1Cc2ccccc2CC1C(=O)O` (stereo not given): the largest response in the series, negative = inhibition was 6.16%.

With `O=C(NCc1ccccc1Cl)c1ccc2c(=O)n(CC3CCCO3)c(=S)[nH]c2c1` (stereo not given), the largest response in the series, negative = inhibition is 12.5%.

These data come from PubChem BioAssay AID1490 (National Center for Advancing Translational Sciences (NCATS), 2009).
